{
  "source": "PubChem BioAssay (NCATS)",
  "assay": "P-glycoprotein substrates identified in KB-8-5-11 adenocarcinoma cell line, qHTS therapeutic library screen (AID 1346987); note: nearly all actives have a fitted effect of over 65% in size; for activity change, negative = cytotoxicity: series mostly up to about 44 µM",
  "how_it_was_run": "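KB-8-5-11, a colchicine-selected P-gp-overexpressing KB-3-1 subline, was grown without colchicine for the assay. Cells were seeded at 500 cells/well, dosed in concentration-response and incubated 72 h at 37 degree C, 5% CO2. Viability was read by CellTiter-Glo luminescence.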",
  "note": "Results filed as inconclusive are left out. Entries that show only a call come without a potency. Unmarked numbers belong to inactive results. The source made the active and inactive calls. Calls come from the whole dose curve; as a rule, active = well fitted inhibition curve with a large enough effect; inconclusive = small, poorly fitted or top-dose-only effect; inactive = flat fitted curve, though single readings scatter. Potency is the fitted concentration of half-maximal effect.",
  "data": [
    {"smiles": "CC(=O)/C=C/[C@H]1[C@](C)(O)[C@@H](O)[C@H](OC(C)=O)C2C(C)(C)CCC[C@@]21C", "note": "(stereo not given in full)", "values": [
      {"measurement": "Potency", "result": "inactive"}
    ]},
    {"smiles": "Cc1ccc(NC(=O)c2ccc(CN3CC[C@H](N(C)C)C3)c(C(F)(F)F)c2)cc1Nc1nccc(-c2cncnc2)n1", "values": [
      {"measurement": "Potency", "result": "inactive"}
    ]},
    {"smiles": "COc1ncc(Nc2ncc([C@H](C)N3CCN(S(C)(=O)=O)CC3)cc2-c2nc(C)nc(N)n2)cc1F", "values": [
      {"measurement": "Potency", "result": "9200 nM (active)"}
    ]},
    {"smiles": "O=S(=O)(c1ccc(S(=O)(=O)n2cnc3ccccc32)cc1)N1CCCCCC1", "values": [
      {"measurement": "Potency", "result": "inactive"}
    ]},
    {"smiles": "OC[C@H]1O[C@@H](O[C@H]2[C@H](OCCc3ccccc3)O[C@H](CO)[C@@H](O)[C@@H]2O)[C@H](O)[C@@H](O)[C@@H]1O", "values": [
      {"measurement": "Potency", "result": "inactive"}
    ]},
    {"smiles": "CC(C)(C)c1cc(Br)cc([C@H](CC(=O)O)NC(=O)CNC(=O)c2cc(O)cc(NC3=NCC(O)CN3)c2)c1", "note": "(stereo not given in full)", "values": [
      {"measurement": "Potency", "result": "inactive"}
    ]},
    {"smiles": "Cc1cc(Nc2ncc3cc(-c4c(Cl)cccc4Cl)c(=O)n(C)c3n2)ccc1F", "values": [
      {"measurement": "Potency", "result": "1300 nM (active)"}
    ]},
    {"smiles": "C=C1CCC2C(C)(C)CCC[C@]2(C)[C@H]1C/C=C(\\CO)C(=O)C(=O)O", "note": "(stereo not given in full)", "values": [
      {"measurement": "Potency", "result": "inactive"}
    ]},
    {"smiles": "CC1(CCOC2OC(CO)C(O)C(O)C2O)CCC23OC2(C1)C(O)CC1C(C)(C(=O)O)CCCC13C", "note": "(stereo not given)", "values": [
      {"measurement": "Potency", "result": "inactive"}
    ]},
    {"smiles": "C[C@@H]1O[C@@H](O[C@H]2[C@H](OC(=O)[C@]34CCC(C)(C)C[C@H]3C3=CCC5[C@@]6(C)C[C@H](O)[C@H](O[C@@H]7O[C@H](CO)[C@@H](O)[C@H](O)[C@H]7O)[C@@](C)(CO)C6[C@H](O)C[C@@]5(C)[C@]3(C)C[C@H]4O)OC[C@H](O)[C@@H]2O)[C@H](O)[C@H](O)[C@H]1O[C@@H]1OC[C@@H](O)[C@H](O[C@H]2OC[C@](O)(CO)[C@H]2O)[C@H]1O", "note": "(stereo not given in full)", "values": [
      {"measurement": "activity change, negative = cytotoxicity", "result": "4.28% [at 9.29 µM]"}
    ]},
    {"smiles": "C=CC[C@]12C[C@@H](OC)C(=O)C(OC)=C1O[C@@H](c1cc(OC)c3c(c1)OCO3)[C@@H]2C", "values": [
      {"measurement": "Potency", "result": "inactive"}
    ]},
    {"smiles": "CCOc1cc(CC(=O)NC(CC(C)C)c2ccccc2N2CCCCC2)ccc1C(=O)O", "note": "(stereo not given)", "values": [
      {"measurement": "Potency", "result": "inactive"}
    ]},
    {"smiles": "Cc1ccc(C(=O)N(CCCN)C(c2oc3cc(Cl)ccc3c(=O)c2Cc2ccccc2)C(C)C)cc1", "note": "(stereo not given)", "values": [
      {"measurement": "Potency", "result": "517 nM (active)"}
    ]},
    {"smiles": "COCC1OC(OC(C)(C)C2CCC3(C)C=C(C4CCC5C4(C)CC(O)C4OC(C(C)(C)OC6OC(CO)C(O)C(O)C6NC(C)=O)CCC45C)CCC3O2)C(NC(C)=O)C(O)C1O", "note": "(stereo not given)", "values": [
      {"measurement": "outcome", "result": "inactive [at 9.29 µM]"}
    ]},
    {"smiles": "CC(C)S(=O)(=O)NC[C@H](C)c1ccc(NC(=O)c2cc(F)cc(F)c2)cc1", "values": [
      {"measurement": "Potency", "result": "inactive"}
    ]},
    {"smiles": "C=C[C@H]1[C@H](O[C@@H]2O[C@H](CO)[C@@H](O)[C@H](O)[C@H]2O)OC=C(C(=O)OC)[C@H]1C[C@@H]1c2cc(O)c(O)cc2CCN1C(C)=O", "values": [
      {"measurement": "Potency", "result": "inactive"}
    ]},
    {"smiles": "CC[C@H](CO)Nc1nc(NCc2ccc(-c3ccccn3)cc2)c2ncn(C(C)C)c2n1", "values": [
      {"measurement": "Potency", "result": "231 nM (active)"}
    ]},
    {"smiles": "C=CC1C(OC2OC(CO)C(O)C(O)C2O)OC=C2C(=O)N3C(C(=O)O)Cc4c([nH]c5ccccc45)C3CC21", "note": "(stereo not given)", "values": [
      {"measurement": "Potency", "result": "inactive"}
    ]},
    {"smiles": "CC(=O)O[C@@H]1[C@H](O[C@@H]2O[C@@H](CO)[C@H](O)[C@H]2O)[C@@H](O[C@@H]2O[C@@H](C)[C@H](O[C@@H]3OC[C@@H](O)[C@H](O)[C@H]3O)[C@@H](O)[C@H]2O)[C@H](OC(=O)[C@]23CCC(C)(C)C[C@H]2C2=CCC4[C@@]5(C)CC[C@H](O[C@@H]6O[C@H](C(=O)O)[C@@H](O)[C@H](O)[C@H]6O[C@@H]6O[C@H](CO)[C@H](O)[C@H](O)[C@H]6O)[C@@](C)(C=O)C5CC[C@@]4(C)[C@]2(C)CC3)O[C@@H]1C", "note": "(stereo not given in full)", "values": [
      {"measurement": "outcome", "result": "inactive [at 9.29 µM]"}
    ]},
    {"smiles": "C=C1C(=O)O[C@H](CCC)[C@H]1C(=O)O", "values": [
      {"measurement": "Potency", "result": "inactive"}
    ]},
    {"smiles": "CC(C)(C)NCCCNC(=O)c1cccc(Br)c1", "values": [
      {"measurement": "Potency", "result": "inactive"}
    ]},
    {"smiles": "CC(Oc1cc(-n2cnc3ccc(CN4CCN(C)CC4)cc32)sc1C(N)=O)c1ccccc1C(F)(F)F", "note": "(stereo not given)", "values": [
      {"measurement": "Potency", "result": "2590 nM (active)"}
    ]},
    {"smiles": "CC(C)=CCC[C@](C)(O[C@@H]1O[C@H](CO)[C@@H](O)[C@H](O)[C@H]1O)[C@H]1CC[C@]2(C)[C@@H]1[C@H](O)CC1[C@@]3(C)CC[C@H](O)C(C)(C)C3[C@@H](O[C@@H]3O[C@H](CO)[C@@H](O)[C@H](O)[C@H]3O)C[C@]12C", "note": "(stereo not given in full)", "values": [
      {"measurement": "Potency", "result": "inactive"}
    ]},
    {"smiles": "Cc1ncc(CCCN(C)C)cc1Nc1ncc2c(n1)-c1ccc(C(F)(F)F)cc1NC(=S)C2", "values": [
      {"measurement": "Potency", "result": "65.1 nM (active)"}
    ]},
    {"smiles": "CC1=CC(=O)CC2C1(O)CCC(C)C21CC(c2ccoc2)OC1=O", "note": "(stereo not given)", "values": [
      {"measurement": "Potency", "result": "inactive"}
    ]}
  ]
}
